Test results as given in PubChem BioAssay (EPA / NIEHS).
Records with an inconclusive call do not appear. Calls of active or inactive are those of the source. The calls were made as follows, unless noted: active = hit-call score of the fitted dose curve at least 0.9, where 1 is the maximum; inconclusive = response in the unintended direction; inactive = score below 0.9.

Tests used:
[1] = Tanguay_ZF_120hpf_SOMI_legacy: (Legacy) Oregon State University Tanguay Lab 120 Hour Post-fertilization zebrafish Assay for Somite Malformation (AID 2283647)
Outline: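 Somitogenesis defects are recorded as binary calls in whole larvae at 120 hpf after continuous static chemical exposure starting at 6 hpf in dechorionated 5D embryos. DMSO serves as negative control and baseline.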

[2] = Tanguay_ZF_120hpf_PFIN_legacy: (Legacy) Oregon State University Tanguay Lab 120 Hour Post-fertilization zebrafish Assay for Pectoral Fin Malformation (AID 2283648);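 also: each larva judged yes or no for fin defect by brightfield with dead larvae skipped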
Outline: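 Dechorionated Tropical 5D wild-type zebrafish embryos, one per well, statically exposed from 6 to 120 hpf at 28C with 0.64% DMSO final. Pectoral fin malformation scored present/absent by brightfield at 120 hpf; not scored in dead embryos.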

[3] = Tanguay_ZF_120hpf_CFIN_legacy: (Legacy) Oregon State University Tanguay Lab 120 Hour Post-fertilization zebrafish Assay for Caudal Fin Malformation (AID 2283649)
Outline: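 Single dechorionated 5D wild-type embryos are dosed at 6 hpf (final DMSO 0.64%) and held statically at 28C. Caudal fin malformation is recorded as present or absent at 120 hpf under brightfield, excluding dead embryos.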

[4] = Tanguay_ZF_120hpf_CIRC_legacy: (Legacy) Oregon State University Tanguay Lab 120 Hour Post-fertilization zebrafish Assay for Circulatory Malformation (AID 2283651)
Outline: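 Tropical 5D wild-type embryos, dechorionated with pronase at 4 hpf, were placed singly in wells at 6 hpf and exposed statically at 28C to 120 hpf (0.64% DMSO final). Circulatory malformation was scored present/absent by brightfield microscopy.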

[5] = Tanguay_ZF_120hpf_SWIM_legacy: (Legacy) Oregon State University Tanguay Lab 120 Hour Post-fertilization zebrafish Assay for Swim Bladder Malformation (AID 2283654);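 also: swim bladder malformation in each larva scored yes or no under brightfield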
Outline: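 Dechorionated wild-type Tropical 5D zebrafish embryos, one per well from 6 hpf, were statically exposed at 28C until 120 hpf in 0.64% DMSO. Swim bladder malformation scored as present/absent by brightfield microscopy; not scored in dead larvae.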

[6] = Tanguay_ZF_120hpf_TRUN_legacy: (Legacy) Oregon State University Tanguay Lab 120 Hour Post-fertilization zebrafish Assay for Truncated Body (AID 2283655)
Outline: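 Single dechorionated zebrafish embryos received test chemical from 6 hpf in 0.64% DMSO, kept at 28C. At 120 hpf, brightfield inspection noted any truncated body.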

[7] = Tanguay_ZF_120hpf_NC_legacy: (Legacy) Oregon State University Tanguay Lab 120 Hour Post-fertilization zebrafish Assay for Notochord and Tail Malformation (AID 2283656)
Outline: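 Dechorionated 5D zebrafish, 1/well from 6 hpf; static exposure to 120 hpf, 28C, sealed, dark; final DMSO 0.64% v/v. NC scored binary (present/absent); dead embryos not scored. Fit vs DMSO baseline, gain direction.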

[8] = Tanguay_ZF_120hpf_TR_legacy: (Legacy) Oregon State University Tanguay Lab 120 Hour Post-fertilization zebrafish Assay for Touch Response (AID 2283667)
Outline: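 Tropical 5D wild-type zebrafish embryos statically exposed to 120 hpf at 28°C, sealed and dark-covered, 0.64% DMSO final; touch response scored as present/absent by brightfield microscopy at 120 hpf. Trimethyltin chloride 5 uM positive control; dead embryos not scored.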

[9] = Tanguay_ZF_120hpf_ActivityScore_legacy: (Legacy) Oregon State University Tanguay Lab 120 Hour Post-fertilization zebrafish Assay Score for Activity (AID 2283742)
Outline: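 Dechorionated Tropical 5D embryos, one per well from 6 hpf, statically exposed to 120 hpf at 28 °C in 0.64% DMSO. Mortality and malformations scored binary by brightfield microscopy; activity score combines 18 endpoints, fitted positively versus DMSO.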

[10] = CCTE_Padilla_ZF_144hpf_TERATOSCORE: (Legacy) CCTE's 144 Hour Post-fertilization zebrafish Assay Teratoscore, Padilla Lab (AID 2283679; active = hit-call score of the fitted dose curve at least 0.9, where 1 is the maximum; inactive = score below 0.9;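 as to AC50: zebrafish embryos with chorions exposed by immersion from 6-8 hpf to 5 dpf with daily renewal; teratogenicity score from eye scoring of death hatching and malformations at 144 hpf; higher score means more developmental defects relative to DMSO baseline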)
Outline: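 Larvae scored by eye at 144 hpf for death, hatching and malformations after a day in clean Hanks'. Before that, daily-renewed exposure at 80 uM (0.4% DMSO, 26C) from roughly 6-8 hpf through 5 dpf, 4 embryos per chemical.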

[11] = STM_H9_OrnithineISnorm_perc: Stemina devTOX quickPredict H9 human embryonic stem cell (hESC)-based Assay for Ornithine (ORN) Metabolite Biomarker, Normalized (AID 2283712; active = hit-call score of the fitted dose curve at least 0.9, where 1 is the maximum; inactive = score below 0.9;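 also: ornithine released into spent medium during last day measured by mass spectrometry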)
Outline: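 Undifferentiated pluripotent H9 hESCs were exposed to compound for 72h, with media and compound replaced every 24h. Ornithine in final 24-h conditioned media was measured by UPLC-HRMS, normalized to 13C-labeled spike-in standard and to median 0.1% DMSO control.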

[12] = STM_H9_CystineISnorm_perc: Stemina devTOX quickPredict H9 human embryonic stem cell (hESC)-based Assay for Cystine (CYSS) Metabolite Biomarker, Normalized (AID 2283713; active = hit-call score of the fitted dose curve at least 0.9, where 1 is the maximum; inactive = score below 0.9)
Outline: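 Undifferentiated H9 hESCs were exposed to compound for 72h, with medium and compound replaced every 24h. Final-24h conditioned medium was deproteinized and analyzed by UPLC-HRMS. Cystine EIC area was normalized to spiked C13 standard and 0.1% DMSO median.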

[13] = STM_H9_OrnCyssISnorm_ratio: Stemina devTOX quickPredict H9 human embryonic stem cell (hESC)-based Assay for Ornithine (ORN):Cystine (CYSS) Ratio (AID 2283714)
Outline: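 Undifferentiated H9 hESCs exposed 72 h, media and compound replaced every 24 h; final 24-h conditioned media deproteinized and analysed by UPLC-HRMS against C13 spike-ins. Value is the internal-standard-normalized ORN/CYSS ratio versus 0.1% DMSO.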

[14] = Tanguay_ZF_120hpf_PIG_legacy: (Legacy) Oregon State University Tanguay Lab 120 Hour Post-fertilization zebrafish Assay for Pigmentation Malformation (AID 2283650)
Outline: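 Dechorionated Tropical 5D wild-type embryos, one per well from 6 hpf, statically exposed at 28C in the dark until 120 hpf, 0.64% DMSO final. Pigmentation scored present/absent by brightfield microscopy; dead embryos not scored; fitted versus DMSO.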

[15] = system: Thyroperoxidase (TPO), gene 54314; assay: CCTE_Simmons_AUR_rTPO: CCTE's Amplex UltraRed Assay for Thyroperoxidase (TPO) Inhibition, Simmons Lab (AID 2283662);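 as to AC50: potency for loss of signal meaning inhibition of peroxidase activity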
Outline: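 Rat thyroid microsomal TPO + 25 uM AUR in 200 mM K phosphate; cpd 5 nM–87.5 uM [final], 8 conc, 0.5% DMSO; 300 uM H2O2 starts rxn; 37C dark 30 min; endpoint FI 544/590 nm; n=3.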

[16] = CCTE_Simmons_CellTiterGLO_HEK293T: Viability Assessment in CCTE's Assays for Thyroperoxidase (TPO) Inhibition, Simmons Lab (AID 2283665);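 as to AC50: cells exposed to compound for 24 h before readout; actives reduce ATP signal below DMSO vehicle meaning cytotoxicity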
Outline: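 HEK293T cells in DMEM with 1% FBS were dosed with 8 concentrations (5 nM–87.5 uM final, 0.5% DMSO) for 24 hr at 37C; ATP content was read by CellTiter-Glo luminescence, loss-of-signal versus DMSO, three biological replicates.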

[17] = read-out: solute carrier (SLC22A6), SLC22A6 (gene 9356); assay: LTEA_HepaRG_SLC22A6: Life Technologies and Expression Analysis (LTEA) Assay for solute carrier (SLC22A6) using HepaRG (AID 2283653; active = hit-call score of the fitted dose curve at least 0.9, where 1 is the maximum; inactive = score below 0.9); details: mRNA level, 48 h; actives raise or lower the signal
Outline: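 Gene-expression endpoint in HepaRG hepatic cells: duplicate 8-point concentration-response, highest 100 uM, 48 h treatment in serum-free medium with 0.5% DMSO. SLC22A6 expression measured by qRT-PCR, normalised to ACTB/GAPDH/POLR2A.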

[18] = read-out: solute carrier (SLC10A1), SLC10A1 (gene 6554); assay: LTEA_HepaRG_SLC10A1: Life Technologies and Expression Analysis (LTEA) Assay for solute carrier (SLC10A1) using HepaRG (AID 2283657; active = hit-call score of the fitted dose curve at least 0.9, where 1 is the maximum; inactive = score below 0.9); details: mRNA level, 48 h; actives raise or lower the signal
Outline: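 HepaRG cells (single lot) exposed 48 h in serum-free induction medium, 8-point half-log series from 100 uM top in 0.5% DMSO, duplicate. SLC10A1 mRNA by qRT-PCR normalised to ACTB, GAPDH, POLR2A; bidirectional fit versus DMSO.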

[19] = read-out: matrix metalloproteinase-1 (MMP1), MMP1 (gene 4312); assay: LTEA_HepaRG_MMP1: Life Technologies and Expression Analysis (LTEA) Assay for matrix metalloproteinase-1 (MMP1) using HepaRG (AID 2283658; active = hit-call score of the fitted dose curve at least 0.9, where 1 is the maximum; inactive = score below 0.9); details: mRNA level, 48 h; actives raise or lower the signal
Outline: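 In this screen, human liver HepaRG cultures receive each chemical in duplicate for 48 h (top 100 uM, 0.5% DMSO). MMP1 expression is then quantified by TaqMan qRT-PCR with ACTB/GAPDH/POLR2A normalization.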

SMILES: CC(C)N(Cc1ccccc1)C(=O)C(C)(C)C
- outcome [1]: inactive
- outcome [2]: inactive
- outcome [3]: inactive
- outcome [4]: inactive
- outcome [5]: inactive
- outcome [6]: inactive
- outcome [7]: inactive
- outcome [8]: inactive
- outcome [9]: inactive

SMILES: Clc1ccc(C(c2ccc(Cl)cc2)C(Cl)Cl)cc1
- outcome [4]: inactive
- outcome [5]: inactive
- outcome [6]: inactive
- outcome [7]: inactive
- outcome [8]: inactive
- AC50 [10]: 20.3 µM (active)
- outcome [11]: inactive
- outcome [12]: inactive
- outcome [13]: inactive
- outcome [9]: inactive

SMILES: CCCCCOC(=O)c1ccccc1C(=O)OCCCCC
- outcome [1]: inactive
- outcome [2]: inactive
- outcome [14]: inactive
- outcome [4]: inactive
- outcome [5]: inactive
- outcome [6]: inactive
- outcome [7]: inactive
- outcome [8]: inactive
- AC50 [10]: 4.55 µM (active)
- outcome [11]: inactive
- AC50 [12]: 19.8 µM (active)
- AC50 [13]: 21.9 µM (active)
- outcome [9]: inactive

SMILES: C[N+](C)(C)CC1CO1 (stereo not given)
- outcome [1]: inactive
- outcome [3]: inactive
- outcome [14]: inactive
- outcome [5]: inactive
- outcome [6]: inactive
- outcome [7]: inactive
- outcome [8]: inactive
- AC50 [11]: 21 µM (active)
- AC50 [12]: 11 µM (active)
- AC50 [13]: 16.5 µM (active)
- outcome [9]: inactive

SMILES: CN(C)c1ccc(C(=O)c2ccc(N(C)C)cc2)cc1
- AC50 [1]: 28.4 µM (active)
- AC50 [2]: 17.2 µM (active)
- outcome [3]: inactive
- AC50 [4]: 9.77 µM (active)
- AC50 [5]: 30.1 µM (active)
- outcome [6]: inactive
- outcome [7]: inactive
- AC50 [15]: 8.94 µM (active)
- AC50 [16]: 43.8 µM (active)
- AC50 [8]: 43.3 µM (active)
- AC50 [10]: 0.544 µM (active)
- AC50 [9]: 32.1 µM (active)

SMILES: CCCCOC(=O)c1ccccc1C(=O)OCc1ccccc1
- outcome [1]: inactive
- outcome [2]: inactive
- outcome [3]: inactive
- outcome [4]: inactive
- outcome [6]: inactive
- outcome [7]: inactive
- outcome [15]: inactive
- AC50 [16]: 8.68 µM (active)
- outcome [8]: inactive
- AC50 [10]: 1.55 µM (active)
- outcome [11]: inactive
- AC50 [12]: 32.6 µM (active)
- AC50 [13]: 34.6 µM (active)
- outcome [9]: inactive

SMILES: c1ccc(N=Nc2ccccc2)cc1
- outcome [2]: inactive
- outcome [3]: inactive
- outcome [7]: inactive
- outcome [9]: inactive

SMILES: O=C(O)C1C2CCC(O2)C1C(=O)O (stereo not given)
- outcome [1]: inactive
- outcome [2]: inactive
- outcome [3]: inactive
- outcome [4]: inactive
- outcome [5]: inactive
- outcome [7]: inactive
- outcome [9]: inactive

SMILES: CC(C)(C)OOC(C)(C)CCC(C)(C)OOC(C)(C)C
- outcome [2]: inactive
- outcome [3]: inactive
- outcome [14]: inactive
- outcome [4]: inactive
- outcome [5]: inactive
- outcome [6]: inactive
- outcome [7]: inactive
- outcome [8]: inactive
- outcome [9]: inactive

SMILES: N#CC(Br)Br
- outcome [1]: inactive
- outcome [2]: inactive
- outcome [3]: inactive
- outcome [4]: inactive
- outcome [5]: inactive
- outcome [6]: inactive
- outcome [7]: inactive
- outcome [8]: inactive
- outcome [10]: inactive
- outcome [9]: inactive

SMILES: CO[C@@H]1[C@H](OC(=O)NC(=O)CCl)CC[C@]2(CO2)[C@H]1[C@@]1(C)O[C@@H]1CC=C(C)C
- outcome [1]: inactive
- outcome [2]: inactive
- outcome [3]: inactive
- outcome [4]: inactive
- outcome [17]: inactive
- outcome [5]: inactive
- outcome [6]: inactive
- outcome [7]: inactive
- AC50 [18]: 0.389 µM (active)
- outcome [19]: inactive
- outcome [15]: inactive
- outcome [16]: inactive
- outcome [8]: inactive
- outcome [10]: inactive
- AC50 [11]: 0.0844 µM (active)
- AC50 [12]: 0.039 µM (active)
- AC50 [13]: 0.0656 µM (active)
- outcome [9]: inactive

SMILES: Oc1ccccc1Cl
- outcome [3]: inactive
- outcome [14]: inactive
- outcome [4]: inactive
- outcome [5]: inactive
- outcome [6]: inactive
- outcome [15]: inactive
- outcome [16]: inactive
- outcome [9]: inactive
